The text below walks through data of PubChem BioAssay (NCATS).

Results filed as inconclusive are left out. Values without a mark were called inactive. Calls of active or inactive are those of the source. The call rests on the fitted dose curve; in most records, active means well fitted curve in the direction sought with a large enough effect; inconclusive means small, poorly fitted or top-dose-only effect, or another doubt; inactive means no such curve, though single readings can be large; an effect the other way counts as inactive or inconclusive.

The test system of assay [1] is HaCat. The assay is described as follows: Cytotoxic Profiling of Annotated Libraries Using Quantitative High-Throughput Screening (AID 1296008). Further: nearly all actives have a fitted effect of over 60% in size. To be noted: Five cell lines viability, CellTiter-Glo ATP luminescence, 48-72 h; max response: active compounds read low. In a few lines:
(§1)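 Cytotoxicity was measured as CellTiter-Glo ATP luminescence, read after 10 min at room temperature. Compound treatment of the cells lasted 48 or 72 hr at 37 degrees Celsius in a qHTS format.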

Assay [2] has as its system NIH3T3. The description is as above. To be noted: Five cell lines viability, CellTiter-Glo ATP luminescence, 48-72 h; max response: active compounds read low. Summed up:
as §1
For orientation: ATP-based viability assays read luminescence as a measure of living cells.

Assay [3] has as its system MCC-13. The assay is described as follows: qHTS assay to identify novel small-molecules to repurpose for Merkel cell carcinoma treatment (AID 1296009). Further: nearly all actives have a fitted effect of over 60% in size. Particulars: MCC and control cell lines, CellTiter-Glo viability, 72 h; series mostly up to 46 µM. In a few lines:
(§2)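 72 hr, 37 degree celsius; NPC 8-pt / MIPE 11-pt dose response; compound pinned in DMSO; CellTiter-Glo, 10 min RT, luminescence; normalized to no-cell and DMSO controls.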
In general terms: In qHTS, concentration-response curves come from the screen itself.

In assay [4] the test system is MCC-26. Described as above. To be noted: MCC and control cell lines, CellTiter-Glo viability, 72 h; series mostly up to 46 µM. Summed up: as §2
Assay [5] relates to MKL-1. The description is as above. Particulars: MCC and control cell lines, CellTiter-Glo viability, 72 h; series mostly up to 46 µM. In a few lines:
as §2

Assay [6] deals with MKL-2. Described as above. Particulars: MCC and control cell lines, CellTiter-Glo viability, 72 h; series mostly up to 46 µM. Summed up: as §2
Assay [7] concerns C33A. The assay is described as follows: Primary qHTS to identify gynecologic anti-cancer compounds using libraries of approved drugs and bioactive compounds (AID 1345084). Further: nearly all actives have a fitted effect of over 55% in size. Particulars: Gynecologic cancer cell panel viability, ATPlite luminescence, 48 h; series mostly up to 57.5 µM. In a few lines: (§3)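 Measured: luminescence after ATPlite addition (15 min, RT). Exposure: 48 h, 37 C, 5% CO2.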

Assay [8] deals with CASKI. The assay is described as above. Particulars: Gynecologic cancer cell panel viability, ATPlite luminescence, 48 h; series mostly up to 57.5 µM. Summed up:
as §3

Assay [9] relates to Es-2. Described as above. To be noted: Gynecologic cancer cell panel viability, ATPlite luminescence, 48 h; series mostly up to 57.5 µM. In a few lines: as §3
For assay [10], the system named is HeLa. The description is as above. Particulars: Gynecologic cancer cell panel viability, ATPlite luminescence, 48 h; series mostly up to 57.5 µM. In a few lines:
as §3

Assay [11] deals with Hek293T. Described as above. To be noted: Gynecologic cancer cell panel viability, ATPlite luminescence, 48 h, control line for the selectivity index; series mostly up to 57.5 µM. Summed up: as §3
The subject of assay [12] is JEG-3. The assay is described as above. Particulars: Gynecologic cancer cell panel viability, ATPlite luminescence, 48 h; series mostly up to 57.5 µM. In a few lines: as §3
The subject of assay [13] is OV90. Described as above. To be noted: Gynecologic cancer cell panel viability, ATPlite luminescence, 48 h; series mostly up to 57.5 µM. In a few lines: as §3
The test system of assay [14] is UISO. The assay is described as follows: qHTS assay to identify novel small-molecules to repurpose for Merkel cell carcinoma treatment (AID 1296009). Further: nearly all actives have a fitted effect of over 60% in size. Particulars: MCC and control cell lines, CellTiter-Glo viability, 72 h; series mostly up to 46 µM. Summed up:
as §2

Assay [15] deals with WaGa. The assay is described as above. To be noted: MCC and control cell lines, CellTiter-Glo viability, 72 h; series mostly up to 46 µM. Summed up:
as §2

Assay [16] relates to CAOV3. The assay is described as follows: Primary qHTS to identify gynecologic anti-cancer compounds using libraries of approved drugs and bioactive compounds (AID 1345084). Further: nearly all actives have a fitted effect of over 55% in size. Particulars: Gynecologic cancer cell panel viability, ATPlite luminescence, 48 h; series mostly up to 57.5 µM. In a few lines:
as §3
On the % scale 0 is the no-effect control and ±100 the full control effect; potency means the concentration at half of the fitted maximal effect.

Take `COc1cc2nc(Cl)nc(N)c2cc1OC`: the max response is 0.108% in assay [1] and -0.129% in [2]. Besides, the Potency result in assay [3], in assay [4], in assay [5], in assay [6], in assay [7] and in assay [8] was “inactive” throughout. In addition, the Potency result in [9], in assay [10], in assay [11], in [12] and in assay [13] was “inactive” each time.
Regarding `NC(=O)NS(=O)(=O)c1ccc(Cl)cc1`, the results for the max response in assay [1] and in assay [2] were 0.84% and -2.72%, respectively. Also, the Potency entry in assay [3], in [4], in [5], in assay [6], in [14] and in assay [15] was “inactive” throughout. Besides, the Potency entry in assay [7], in assay [16], in assay [8], in [9], in assay [10] and in assay [11] was “inactive” throughout. The Potency entry in assay [12] and in assay [13] was “inactive” in each case.
For the compound `CCOC(=O)C(=O)c1csc(NC=O)n1`, the results for the max response in assay [1] and in [2] were 4.32% and 0.793%, respectively. Moreover, the Potency entry in [3], in assay [4], in assay [5], in [6], in assay [14] and in [15] was “inactive” throughout. Besides, the Potency result in assay [7], in assay [16], in [8], in assay [9], in assay [10] and in assay [11] was “inactive” each time. For the same compound, the Potency result in assay [12] and in [13] was “inactive” each time.
Regarding `CCCc1ccc(OCC(=O)N2CCN(C(=O)COc3ccc(CCC)cc3OC)CC2)c(OC)c1`, the values for the max response in assay [1] and in assay [2] were 5% and 0.399%, respectively. The Potency entry in assay [3], in assay [4], in assay [5], in assay [6], in assay [14] and in [15] was “inactive” throughout. Moreover, the Potency result in assay [7], in [16], in assay [8], in [9], in [10] and in [11] was “inactive” each time. Moreover, the Potency entry in assay [12] and in assay [13] was “inactive” in each case.
Consider `O=C(O)C1CCC1`, for which the max response in assay [1] was 1.71%; in [2] it was -4.19%. The Potency entry in assay [3], in assay [4], in assay [5], in assay [6], in assay [14] and in assay [15] was “inactive” throughout. Moreover, the Potency result in assay [7], in assay [16], in assay [8], in assay [9], in assay [10] and in assay [11] was “inactive” throughout. In addition, the Potency entry in assay [12] and in assay [13] was “inactive” each time.
As for `CCCC(=O)O[C@]1(C(=O)CC)CC[C@H]2[C@@H]3CCC4=CC(=O)CC[C@]4(C)[C@H]3[C@@H](O)C[C@@]21C`, the values for the max response in assay [1] and in assay [2] were -13.1% and -5.79%, respectively. Moreover, the Potency result in [3], in [4], in assay [5], in assay [6], in [14] and in [7] was “inactive” throughout. The Potency result in assay [16], in assay [8], in assay [9], in [10], in assay [11] and in assay [12] was “inactive” in each case. Moreover, the Potency entry in assay [13] is “inactive”.
For the compound `Cc1cc2nc3ccc(=[N+](C)C)cc-3sc2cc1N`, the Potency is 6.68 µM (active) in assay [1]; 10.6 µM (active) in assay [2]; 2.99 µM (active) in assay [3]; 11.9 µM (active) in assay [4]; 596 nM (active) in assay [5]; 531 nM (active) in assay [6]. Further, the Potency was 1.68 µM (active) in [14]; 668 nM (active) in [15]; 3.98 µM (active) in assay [7]; 12.6 µM (active) in assay [8]; 14.1 µM (active) in assay [9]; 14.1 µM (active) in assay [11]. Besides, the Potency in assay [13] was 22.4 µM (active).
For `CNC[C@H](O)[C@@H](O)[C@H](O)[C@H](O)CO`, the max response in assay [1] was -3.04%; in assay [2], 1.64%. The Potency result in assay [3], in assay [4], in assay [5], in assay [6], in [14] and in assay [15] was “inactive” in each case. Also, the Potency entry in assay [7], in assay [16], in [8], in assay [9], in [10] and in assay [12] was “inactive” in each case. Further, in assay [13], the Potency result is “inactive”.
For the compound `Cc1sccc1Br`, the max response in [1] was 1.43%; in assay [2], -2.8%. Besides, the Potency result in assay [3], in [4], in assay [5], in [6], in assay [14] and in assay [15] was “inactive” in each case. Also, the Potency entry in assay [7], in assay [16], in assay [8], in assay [9], in [10] and in assay [11] was “inactive” throughout. The Potency result in [12] and in assay [13] was “inactive” each time.
With `Cc1onc(-c2c(Cl)cccc2Cl)c1C(=O)Cl`, the max response is -4.26% in assay [1] and -2.46% in assay [2]. The Potency result in [3], in assay [4], in assay [5], in [6], in [14] and in [15] was “inactive” in each case. Further, the Potency entry in [7], in assay [8], in assay [9], in [10], in [11] and in assay [12] was “inactive” throughout. In [13], the Potency result is “inactive”.
On to `Nc1ccc(C(=O)OCC(O)CO)cc1` (stereo not drawn), for which the figures for the max response in [1] and in assay [2] were -8.17% and 2.44%, respectively. Besides, the Potency result in assay [3], in assay [4], in assay [5], in assay [6], in [14] and in [15] was “inactive” each time. The Potency result in assay [7], in [16], in assay [8], in assay [9], in assay [10] and in assay [11] was “inactive” in each case. The Potency entry in assay [12] and in [13] was “inactive” each time.
`CC1(C)O[C@@H]2C[C@H]3[C@@H]4C[C@H](F)C5=CC(=O)C=C[C@]5(C)[C@@]4(F)[C@@H](O)C[C@]3(C)[C@]2(C(=O)CO)O1`: the max response in assay [1] is 1.62%; in assay [2] it was -12.6%. In addition, the Potency result in assay [3], in [4], in [5], in [6], in assay [14] and in [15] was “inactive” each time. Moreover, the Potency result in assay [7], in assay [8], in [9], in assay [10], in [11] and in assay [12] was “inactive” each time. Also, the Potency entry in assay [13] was “inactive”.
For `CC(=O)c1cc2ccccc2s1`, the max response in [1] is -0.924%; in assay [2] it was 1.18%. Also, the Potency entry in assay [3], in assay [4], in assay [5], in assay [6], in [14] and in [15] was “inactive” each time. For the same compound, the Potency result in assay [7], in [16], in [8], in assay [9], in [10] and in assay [11] was “inactive” each time. In addition, the Potency entry in assay [12] and in [13] was “inactive” throughout.
